Assay results as given in PubChem BioAssay (NCI).
This is part of a sample that, as a whole, favours compounds with a hit. Of some 83,000 tested, about 20% had one in any assay.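 Single-dose data. Exposure time 48 hours. Values below 10 considered active.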 Activity calls are given as the source filed them.

How the values were obtained:
Assay in all cases: NCI-60 one-dose screen, 48 h (100 = growth as untreated, 0 = no growth, -100 = all killed)
Details in all cases: 10 µM
SN12C renal = system: SN12C renal
UO-31 renal = system: UO-31 renal
TK-10 renal = system: TK-10 renal
ACHN renal = system: ACHN renal
CAKI-1 renal = system: CAKI-1 renal
A498 renal = system: A498 renal
CCRF-CEM leukemia = system: CCRF-CEM leukemia
MOLT-4 leukemia = system: MOLT-4 leukemia
SR leukemia = system: SR leukemia
RPMI-8226 leukemia = system: RPMI-8226 leukemia
OVCAR-8 ovarian = system: OVCAR-8 ovarian
OVCAR-5 ovarian = system: OVCAR-5 ovarian
OVCAR-4 ovarian = system: OVCAR-4 ovarian
SK-OV-3 ovarian = system: SK-OV-3 ovarian
IGROV1 ovarian = system: IGROV1 ovarian
OVCAR-3 ovarian = system: OVCAR-3 ovarian
HS 578T breast = system: HS 578T breast
NCI/ADR-RES ovarian = system: NCI/ADR-RES ovarian
T-47D breast = system: T-47D breast

Measured: growth

COc1ccc(-c2cc(/C=C3\C(=O)Nc4ccc(Cl)cc43)[nH]n2)cc1OC
inactive: SN12C renal 87.1% | UO-31 renal 71.1% | TK-10 renal 90% | ACHN renal 79.4% | CAKI-1 renal 81.3% | A498 renal 76% | CCRF-CEM leukemia 72.2% | MOLT-4 leukemia 57.5% | SR leukemia 55.2% | RPMI-8226 leukemia 68.6% | OVCAR-8 ovarian 81.4% | OVCAR-5 ovarian 101% | OVCAR-4 ovarian 19% | SK-OV-3 ovarian 94.6% | IGROV1 ovarian 66.8% | OVCAR-3 ovarian 104% | HS 578T breast 87.8% | NCI/ADR-RES ovarian 91.5% | T-47D breast 72.2%

COc1ccc(/C=C2/CN(C(=O)c3ccc(C)cc3)C/C(=C\c3ccc(OC)cc3)C2=O)cc1
active: RPMI-8226 leukemia -6.11%
inactive: SN12C renal 90.7% | UO-31 renal 58.5% | TK-10 renal 113% | ACHN renal 92% | CAKI-1 renal 85.2% | A498 renal 89.4% | CCRF-CEM leukemia 71.3% | MOLT-4 leukemia 69.3% | SR leukemia 12.8% | OVCAR-8 ovarian 88.9% | OVCAR-5 ovarian 109% | OVCAR-4 ovarian 83.8% | SK-OV-3 ovarian 99.1% | IGROV1 ovarian 89.8% | OVCAR-3 ovarian 90.7% | HS 578T breast 92% | NCI/ADR-RES ovarian 86.7% | T-47D breast 69.3%

Cc1ccc(C(=O)N2C/C(=C/c3ccc(F)cc3)C(=O)/C(=C/c3ccc(F)cc3)C2)cc1
active: RPMI-8226 leukemia -18%
inactive: SN12C renal 92.4% | UO-31 renal 64.3% | TK-10 renal 102% | ACHN renal 103% | CAKI-1 renal 81.3% | A498 renal 93.5% | CCRF-CEM leukemia 63.1% | MOLT-4 leukemia 71.6% | SR leukemia 20.4% | OVCAR-8 ovarian 91.4% | OVCAR-5 ovarian 110% | OVCAR-4 ovarian 87.7% | SK-OV-3 ovarian 92.5% | IGROV1 ovarian 102% | OVCAR-3 ovarian 101% | HS 578T breast 107% | NCI/ADR-RES ovarian 82% | T-47D breast 81.9%

O=C(Nc1ccc(OS(=O)(=O)c2ccccc2)cc1)C12CC3CC(CC(C3)C1)C2
inactive: SN12C renal 63.5% | UO-31 renal 44.6% | TK-10 renal 68.6% | ACHN renal 78.5% | CAKI-1 renal 54.7% | A498 renal 14.4% | CCRF-CEM leukemia 40.2% | MOLT-4 leukemia 39.5% | SR leukemia 11.2% | RPMI-8226 leukemia 18.8% | OVCAR-8 ovarian 63% | OVCAR-5 ovarian 68% | OVCAR-4 ovarian 58.9% | SK-OV-3 ovarian 74% | IGROV1 ovarian 75.1% | OVCAR-3 ovarian 63.9% | HS 578T breast 63.1% | NCI/ADR-RES ovarian 52.5% | T-47D breast 27%

N=C(N)c1ccc(-c2ccc(-c3cccs3)s2)s1
active: SN12C renal -74.9% | UO-31 renal -77.1% | TK-10 renal -51.1% | CAKI-1 renal -49% | A498 renal -32.6% | CCRF-CEM leukemia -52.3% | MOLT-4 leukemia -55.7% | SR leukemia -50.9% | RPMI-8226 leukemia -46.6% | OVCAR-8 ovarian -47.2% | OVCAR-5 ovarian 0.532% | OVCAR-4 ovarian -64.1% | IGROV1 ovarian 3.96% | OVCAR-3 ovarian -89.2% | HS 578T breast -27.1% | NCI/ADR-RES ovarian -29.3%
inactive: ACHN renal 66.4% | SK-OV-3 ovarian 74.2% | T-47D breast 70.2%

O=C(Nc1cccc(-n2cc(-c3ccncc3)c(-c3cc(O)cc(Cl)c3)n2)c1)Nc1ccc(Cl)c(C(F)(F)F)c1
active: CCRF-CEM leukemia 9.31% | MOLT-4 leukemia -18% | SR leukemia -30.6% | OVCAR-8 ovarian 3.69% | OVCAR-3 ovarian 1.88%
inactive: SN12C renal 34.6% | UO-31 renal 18.5% | TK-10 renal 25.9% | ACHN renal 21.3% | CAKI-1 renal 29.1% | A498 renal 21.5% | RPMI-8226 leukemia 13.8% | OVCAR-5 ovarian 59.3% | OVCAR-4 ovarian 31.5% | SK-OV-3 ovarian 63.1% | IGROV1 ovarian 30.6% | HS 578T breast 21.7% | NCI/ADR-RES ovarian 41.5% | T-47D breast 25%

CCOCC(=O)C(C#N)c1ccc(Cl)c(Cl)c1 (centres undefined)
inactive: SN12C renal 97.8% | UO-31 renal 82.8% | TK-10 renal 105% | ACHN renal 91.3% | CAKI-1 renal 90% | A498 renal 91.6% | CCRF-CEM leukemia 86.8% | MOLT-4 leukemia 101% | SR leukemia 88.2% | RPMI-8226 leukemia 88.9% | OVCAR-8 ovarian 101% | OVCAR-5 ovarian 96.6% | OVCAR-4 ovarian 91.3% | SK-OV-3 ovarian 100% | IGROV1 ovarian 101% | OVCAR-3 ovarian 110% | HS 578T breast 100% | NCI/ADR-RES ovarian 115% | T-47D breast 124%

C#Cc1ccc(-n2c(/C=C/c3ccc4ccccc4n3)nc3ncccc3c2=O)cc1
active: SN12C renal -15% | UO-31 renal -91.7% | TK-10 renal -44.4% | ACHN renal 2.7% | CAKI-1 renal -20.5% | A498 renal -69.1% | CCRF-CEM leukemia -15.1% | MOLT-4 leukemia -7.6% | SR leukemia -17.9% | RPMI-8226 leukemia -27.7% | OVCAR-8 ovarian -16.4% | OVCAR-5 ovarian -4.33% | OVCAR-4 ovarian -62.4% | SK-OV-3 ovarian 5.05% | IGROV1 ovarian -65.6% | OVCAR-3 ovarian -66.8% | NCI/ADR-RES ovarian -6.13% | T-47D breast -51.9%
inactive: HS 578T breast 11%

Nc1c(C(=O)Nc2ccccc2Cl)sc2nc3c(cc12)C(=O)CCC3
active: A498 renal -10.9%
inactive: SN12C renal 56.7% | UO-31 renal 68.9% | TK-10 renal 64.3% | ACHN renal 57.1% | CAKI-1 renal 20.7% | CCRF-CEM leukemia 19.4% | MOLT-4 leukemia 86.8% | SR leukemia 42.3% | RPMI-8226 leukemia 87.9% | OVCAR-8 ovarian 100% | OVCAR-5 ovarian 70.5% | OVCAR-4 ovarian 84.4% | SK-OV-3 ovarian 13.8% | IGROV1 ovarian 62.9% | OVCAR-3 ovarian 56.4% | HS 578T breast 40.8% | NCI/ADR-RES ovarian 57.2% | T-47D breast 75%

Oc1[nH]c2cc(Cl)ccc2c1/C=c1/ccc2c(c1)N=C(c1cc(F)cc(F)c1)N=2
active: A498 renal 0.502% | CCRF-CEM leukemia 9.33% | MOLT-4 leukemia 8.56% | RPMI-8226 leukemia -4.53% | SK-OV-3 ovarian 1.53% | OVCAR-3 ovarian -50.4% | NCI/ADR-RES ovarian 2.67%
inactive: SN12C renal 64% | UO-31 renal 43.3% | TK-10 renal 58.8% | ACHN renal 46.3% | CAKI-1 renal 17.1% | SR leukemia 11.4% | OVCAR-8 ovarian 30.5% | OVCAR-5 ovarian 75.5% | OVCAR-4 ovarian 48.8% | IGROV1 ovarian 43% | HS 578T breast 17.3% | T-47D breast 30.9%

COc1ccc(C2=Nc3c(C)nn(-c4ccccc4)c3NC(c3ccc(Oc4ccnc5cc(Cl)ccc45)c(OC)c3)C2)cc1 (centres undefined)
active: SR leukemia -0.699%
inactive: SN12C renal 72.5% | UO-31 renal 53% | TK-10 renal 129% | ACHN renal 76.4% | CAKI-1 renal 70.8% | A498 renal 54.2% | CCRF-CEM leukemia 71.2% | MOLT-4 leukemia 51.4% | RPMI-8226 leukemia 56.7% | OVCAR-8 ovarian 75.2% | OVCAR-5 ovarian 95.2% | OVCAR-4 ovarian 43% | SK-OV-3 ovarian 74.7% | IGROV1 ovarian 73.4% | OVCAR-3 ovarian 79.9% | HS 578T breast 78.6% | NCI/ADR-RES ovarian 79.9% | T-47D breast 61.9%

COc1ccc(-c2cc(/C=C3\C(=O)Nc4ccc(OC)cc43)[nH]n2)cc1
active: OVCAR-3 ovarian 2.64%
inactive: SN12C renal 42.7% | UO-31 renal 40.6% | TK-10 renal 48.9% | ACHN renal 52.5% | CAKI-1 renal 33% | A498 renal 23.3% | CCRF-CEM leukemia 18.1% | MOLT-4 leukemia 27% | SR leukemia 20.1% | RPMI-8226 leukemia 20.6% | OVCAR-8 ovarian 48.8% | OVCAR-5 ovarian 82.5% | OVCAR-4 ovarian 79.8% | SK-OV-3 ovarian 33.6% | IGROV1 ovarian 31.8% | HS 578T breast 14% | NCI/ADR-RES ovarian 21.7% | T-47D breast 47.3%

CCOC(=O)N/N=C\C(C)=N\NC(=O)OCC
inactive: SN12C renal 94.6% | UO-31 renal 85.1% | TK-10 renal 98.8% | ACHN renal 99.4% | CAKI-1 renal 90.1% | A498 renal 103% | CCRF-CEM leukemia 93.6% | MOLT-4 leukemia 101% | SR leukemia 96.6% | RPMI-8226 leukemia 98.8% | OVCAR-8 ovarian 99% | OVCAR-5 ovarian 100% | OVCAR-4 ovarian 102% | SK-OV-3 ovarian 98.7% | IGROV1 ovarian 108% | OVCAR-3 ovarian 106% | HS 578T breast 115% | NCI/ADR-RES ovarian 97.9% | T-47D breast 99.9%

O=C(N/N=C/c1cc2ccccc2c2ccccc12)c1cc(O)c(O)c(O)c1
active: SR leukemia 9.56% | T-47D breast 2.62%
inactive: SN12C renal 69.8% | UO-31 renal 39.2% | TK-10 renal 69.2% | ACHN renal 47.2% | CAKI-1 renal 43.7% | A498 renal 106% | CCRF-CEM leukemia 11.3% | MOLT-4 leukemia 35.6% | RPMI-8226 leukemia 78.8% | OVCAR-8 ovarian 48.5% | OVCAR-5 ovarian 90.4% | OVCAR-4 ovarian 26.4% | SK-OV-3 ovarian 78.8% | IGROV1 ovarian 58.7% | OVCAR-3 ovarian 58% | HS 578T breast 75.4% | NCI/ADR-RES ovarian 81.4%

CCC(=O)N1C/C(=C/c2ccc(Cl)cc2)C(=O)/C(=C/c2ccc(Cl)cc2)C1
inactive: HS 578T breast 22.2% | NCI/ADR-RES ovarian 14.9% | T-47D breast 26%
active: SN12C renal -26.1% | UO-31 renal -94% | TK-10 renal -30.6% | ACHN renal -50.7% | CAKI-1 renal -20.7% | A498 renal -26.7% | CCRF-CEM leukemia -11.1% | MOLT-4 leukemia -8.59% | SR leukemia -27.9% | RPMI-8226 leukemia -37% | OVCAR-8 ovarian 1.63% | OVCAR-5 ovarian 2.37% | OVCAR-4 ovarian 8.11% | SK-OV-3 ovarian -34.8% | IGROV1 ovarian -66.1% | OVCAR-3 ovarian -47.2%

COc1ccc(-c2nn(-c3cccc(NC(=O)c4ccc(N5CCOCC5)c(C(F)(F)F)c4)c3)cc2-c2ccncc2)cc1Cl
inactive: SN12C renal 85.2% | UO-31 renal 40.9% | TK-10 renal 82.8% | ACHN renal 60.3% | CAKI-1 renal 47.9% | A498 renal 60% | CCRF-CEM leukemia 38.3% | MOLT-4 leukemia 42.1% | SR leukemia 27.2% | RPMI-8226 leukemia 14.6% | OVCAR-8 ovarian 55.3% | OVCAR-5 ovarian 73.1% | OVCAR-4 ovarian 92.3% | SK-OV-3 ovarian 83.5% | IGROV1 ovarian 94.3% | OVCAR-3 ovarian 83.3% | HS 578T breast 41.1% | NCI/ADR-RES ovarian 52.7% | T-47D breast 68.1%
